High-throughput results (PubChem BioAssay)
Most compounds without a hit are left out; they make up all but 12% or so of the library.
BAZ2B inh: BAZ2B (human) inhibition | Potency, µM (highest dose often 114 µM), hits mostly inhibitors | 360,000 tested, 4.4% active | AlphaScreen BAZ2B-H3K14Ac peptide displacement; also: nearly all actives have a fitted effect of over 60% in size
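Protein-peptide AlphaScreen: BAZ2B 50 nM, b-H3K14Ac 50 nM, 1x PBS pH 7.4 + 0.01% Tween-20. Preincubation 30 min RT; cpd 30 min RT (top 110 uM); beads 20 min RT, light-protected.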
JMJD2A Tudor inh: blocks the human JMJD2A Tudor domain. AlphaScreen JMJD2A-Tudor / H3K4me3 peptide binding. O75164. 390,000 tested, 4.4% active. Potency, µM (series often up to 114 µM), usual class: inhibitors; also: nearly all actives have a fitted effect of over 50% in size
G9a block: blocks human histone lysine methyltransferase G9a | Potency, µM (top dose mostly 102 µM), most hits filed as inhibitors | 350,000 tested, 8.8% active | AID 504332 | G9a H3K9 monomethylation, AlphaScreen, 2 h; also: nearly all actives have a fitted effect of over 75% in size
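Methyltransferase reactions run at room temperature for 2 h (20 nM enzyme, 500 nM biotin-H3K9 peptide, 20 uM SAM) after a 15 min compound preincubation; product detected by AlphaScreen beads and anti-H3K9me1 antibody.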
HP1b binding inh: HP1-beta chromodomain-methylated histone interaction inhibition | Potency, µM (titrated, usually from 114 µM), most hits filed as inhibitors | 390,000 tested, 0.56% active | P83916 | AlphaScreen HP1-beta / biotin-H3K9me3 peptide binding | AID 540317; also: nearly all actives have a fitted effect of over 70% in size
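AlphaScreen: HP1-beta (50 nM) preformed 30 min with biotin-H3(1-18)K9me3 peptide (50 nM) in PBS pH 7.4, 0.01% Tween-20. Compound added for 30 min at RT, then streptavidin donor/nickel chelate acceptor beads (10 ug/mL) for 30 min.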
Sfp inh: blocks B. subtilis Sfp PPTase activity; Q9F4F7; Biochemical Sfp PPTase activity, qHTS; Potency, µM, most hits filed as inhibitors; 310,000 tested, 3.5% active; AID 1490;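 also: the enzyme is Sfp with the accession as filed and its product quenches rhodamine fluorescence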
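After 15 min at room temperature with compound, 15 nM Sfp received 5 uM rhodamine-CoA plus 12.5 uM BHQ-2-ybbR (50 mM Hepes pH 7.6, 10 mM MgCl2). Rate came from the fluorescence difference over 30 min, ex 525/em 598 nm.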
L3MBTL1 inh: inhibitors of human L3MBTL1; AlphaScreen L3MBTL1–H3K9me1 peptide binding; Q9Y468; 230,000 tested, 0.66% active; Potency, µM (doses to about 57.1 µM), hits mostly inhibitors; AID 485360; also: nearly all actives have a fitted effect of over 60% in size
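AlphaScreen assay: L3MBTL1 (50 nM final) was preincubated 30 min at room temperature with biotinylated H3(1-15)K9me1 peptide (75 nM final), then 30 min with library compounds; streptavidin donor and nickel chelate acceptor beads (10 ug/mL final) added, 30 min dark.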
Hits are given with their value; 0 = inactive; ? = inconclusive; - = no result shown; [ ] = remark or other dose. Calls follow the shape of the dose curve; as a rule, active = well fitted curve in the direction sought with a large enough effect; inconclusive = small, poorly fitted or top-dose-only effect, or another doubt; inactive = no such curve, though single readings can be large; an effect the other way counts as inactive or inconclusive.

SMILES	BAZ2B inh	JMJD2A Tudor inh	G9a block	HP1b binding inh	Sfp inh	L3MBTL1 inh
Oc1c(Br)cc(/C=N/n2c(-c3ccccc3)n[nH]c2=S)c(Br)c1O	1.8µM	-	1.8µM	-	0	0.79µM
Cc1cc(=O)n(CNC(=O)c2ccccc2)c(=S)[nH]1	0	56µM	0[12.7 µM]	0	0	-
Cc1cc(C)nc(SCC(=O)c2ccc([N+](=O)[O-])cc2)n1	0	79µM	?	0	45µM	0
O=C1CCCC2=C1C(c1ccc(Br)cc1)c1c([nH]c(=S)[nH]c1=O)N2 (stereo unspecified)	?	40µM	0.79µM	0	0	0
O=C(CNC(=O)c1ccc(Cl)cc1)Nc1ccc(S(=O)(=O)Nc2ncccn2)cc1	?	0	22.4µM	0	0	0
CCn1c(O)c(C(C#N)=C2N=c3ccccc3=N2)c2ccccc21	0	0	0	0	0	0
Cc1ccc(-c2n[nH]c(=S)c3ccccc23)cc1	0	0	32µM	0	0	0
C=CCn1c(C)nnc1SCC(=O)Nc1nccs1	0	0	?	0	0	-
CCOC(=O)c1[nH]c2ccccc2c1NC(=S)Nc1ccccc1C	0	0	31.6µM	0	?	0
CCCC(=O)NCC(c1ccc2c(c1)OCO2)N1CCOCC1 (stereo unspecified)	0	0	0	0	-	-
CC1CCCCN1S(=O)(=O)c1ccc(C(=O)Nc2nnc(C3=COCCO3)o2)cc1 (stereo unspecified)	89.1µM	0	0	0	0	-
O=c1oc2ccccc2nc1/C=C(O)/C=C\c1ccccc1	?	0	56µM	0	0	0
CC(C)C(=O)OCc1cn(-c2ccc(Cl)c(Cl)c2)nn1	0	22.4µM	0	0	0	0
CCOc1ccc(NS(=O)(=O)c2ccc3[nH]cc(C(=O)NCc4ccco4)c(=O)c3c2)cc1	-	0	?	0	-	-
Cc1ccc(S(=O)(=O)Cc2ccc(C(=O)NCCc3ccc(Cl)cc3)o2)cc1	-	0	0	0	-	-
CCOC(=O)c1sc(S(C)(=O)=O)c2c1CCc1conc1-2	0	0	56.2µM	0	0	0
O=C(NCc1ccccc1)C(c1ccncc1)N(C(=O)c1ccccn1)c1ccccc1 (stereo unspecified)	50µM	25µM	22µM	0	0	-
CCOC(=O)C(=O)NCC(c1ccco1)S(=O)(=O)c1cccs1 (stereo unspecified)	0	11.2µM	?	0	-	0
CCCNC(=O)C1CCC(Cn2c(=O)c3sccc3n(CC(=O)Nc3ccccc3C)c2=O)CC1 (stereo unspecified)	0	0	0	0	-	-
CCN(c1ccccc1)S(=O)(=O)c1ccc(Oc2ccc(-n3ccnc3)cc2)nc1	?	89µM	0	0	0	0
Cc1ccccc1C(=O)Nc1ccc(S(=O)(=O)N2CCOCC2)cc1	0	0	0	0	0	-
O=[N+]([O-])c1ccc(O)c(C=Nc2cccc3ccccc23)c1	0	0	50.1µM	0	0	0
CCCCc1nc(N2CCN(C(=O)c3ccco3)CC2)c(C#N)c2c1CCCC2	?	0	0	0	44.7µM	-
Cc1nn(-c2ccccc2Cl)c(Cl)c1/C=N/Nc1cccc(C(=O)O)c1	?	0	8.9µM	0	0	?
Nc1ccc(S(=O)(=O)c2cc(O)c3ccccc3c2O)cc1	-	45µM	-	13µM	-	-
SMILES	BAZ2B inh	JMJD2A Tudor inh	G9a block	HP1b binding inh	Sfp inh	L3MBTL1 inh
Cc1cs/c(=N\N=C\c2cccc([N+](=O)[O-])c2)n1Cc1ccco1	0	0	0	0	0	0
CN1CCN(C(=O)CCN2C(=O)/C(=C\c3ccc(Cl)cc3Cl)SC2=S)CC1	?	15.8µM	-	?	0	0
Cc1ccc(/C(O)=C/c2nc3ccccc3oc2=O)cc1	0	0	28µM	0	?	0
N#Cc1nc(COc2ccccc2)oc1N1CCCCCC1	35.5µM	?	44.7µM	?	0	-
Cc1ccc(S(=O)(=O)N2CCCC2C(=O)Nc2nc3c(s2)CCCC3)cc1 (stereo unspecified)	?	0	44.7µM	0	0	0
COc1cn(CC(=O)Nc2ccc(C)cc2C)c(CN2CCCCC2)cc1=O	0	0	0	0	-	-
COC(=O)C1=C(O)/C(=C\c2ccc(OCC(=O)Nc3ccccc3)cc2)N=C1C	0	0	-	0	0	-
O=C(c1ccc2c(c1)N(Cc1ccccc1F)C(=O)c1ccccc1S2=O)N1CCOCC1 (stereo unspecified)	0	0	0	0	-	-
COC(=O)[C@@]1(Cc2ccccc2)[C@H]2c3cc(C(=O)N4CCCC4)n(Cc4cc(F)cc5c4OCOC5)c3C[C@H]2CN1C(=O)c1ccccc1	-	-	-	-	0	-
O=C(c1cnn(C(=O)c2ccco2)c1)c1cc(F)ccc1O	-	0	-	0	-	0
O=C(NCc1ccccc1Cl)c1ccc(Nc2nc3ccccc3n3nnnc23)cc1	0	0	0	0	-	-
COc1ccc(Cl)cc1NC(=O)c1nn(C)c2c1CS(=O)(=O)c1ccccc1-2	0	0	0	0	-	-
O=c1/c(=C/c2ccccc2)sc2nnc(-c3cccs3)n12	0	0	-	0	0	0
COc1cccc(C(=O)CSc2nnc(CNS(=O)(=O)c3ccc(C)cc3)n2C)c1	0	20µM	3.2µM	?	0	-
COc1ccc(Cc2nnc(NS(=O)(=O)c3ccccc3)s2)cc1	0	0	0	0	0	0
CC(C)(C)C(=O)OCc1cn(-c2ccc(Cl)cc2)nn1	0	0	?	0	0	0
O=C1C(N2CCOCC2)=C(n2nnc3ccccc32)C(=O)c2ccccc21	10µM	0[11.4 µM]	40µM	?	0	-
O=C(O)C1(C(=O)O)CCC1.[NH2-].[NH2-].[Pt+2]	-	-	-	-	6.3µM	-
Cc1oc(=O)c(NC(=O)c2ccccc2)cc1C(N)=O	0	0[11.4 µM]	0	0	0	0
CCCCNS(=O)(=O)c1ccc2nc(SCC(=O)c3ccc(C#N)cc3)[nH]c2c1	0	0	32µM	0	0	0
Cc1[nH]n(-c2ccccc2)c(=O)c1/C=N\NC(=O)C1COc2ccccc2O1 (stereo unspecified)	71µM	?	0	0	0	0
COc1ccc(/C=N/NC2=NCCCCC2)cc1	0	0	28.2µM	0	0	-
CN(C)c1ccc(C2CC(c3cccc(NS(C)(=O)=O)c3)=NN2C(=O)c2ccccc2)cc1 (stereo unspecified)	20µM	0[11.4 µM]	-	?	0	?
CCCC(=O)c1cc(-c2nc3ccccc3n2C)n(C)c1	0	0	?	0	0	0
Cc1nc2[nH]c(=S)n(C)c(=O)c2nc1C	0	89µM	45µM	0	?	0
COc1cc(OC)cc(C(=O)NCCSc2c[nH]c3ccccc23)c1	0	0	44.7µM	0	0	-
CCn1c(/C=C2/C(=O)N(C)c3ccccc32)nc2ccccc2c1=O	35µM	0	50µM	?	0	?
CC(C)Nc1nc2c(c(=O)n(C)c(=O)n2C)n1C	0	0	0	0	0	0
